TRb SRC2 PPI = disrupts binding of human TR beta to SRC2; P10828; TRbeta-SRC2 peptide binding, fluorescence polarization; receptor liganded with 1 µM T3; Potency, µM (top dose mostly 106 µM), actives largely listed as inhibitors; 280,000 tested, 0.065% active; AID 1469; note: nearly all actives have a fitted effect of over 50% in size
Target sequence (P10828 whole entry, looked up): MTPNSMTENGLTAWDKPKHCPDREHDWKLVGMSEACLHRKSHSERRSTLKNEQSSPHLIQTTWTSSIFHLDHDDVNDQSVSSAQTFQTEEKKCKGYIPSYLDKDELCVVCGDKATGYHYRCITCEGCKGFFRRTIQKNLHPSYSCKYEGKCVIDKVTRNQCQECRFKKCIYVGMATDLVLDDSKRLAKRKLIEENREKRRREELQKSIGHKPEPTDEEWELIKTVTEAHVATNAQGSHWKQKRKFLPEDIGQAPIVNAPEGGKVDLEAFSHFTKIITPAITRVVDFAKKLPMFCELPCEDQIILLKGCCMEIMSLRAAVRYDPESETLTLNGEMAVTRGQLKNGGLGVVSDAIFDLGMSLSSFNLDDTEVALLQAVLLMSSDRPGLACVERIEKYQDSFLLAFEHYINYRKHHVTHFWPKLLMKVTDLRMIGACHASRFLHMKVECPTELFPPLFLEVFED
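Decrease in fluorescence polarization of 20 nM Texas Red SRC2 coactivator peptide flagged inhibition of its binding to 0.6 uM TRb LBD; 1 uM T3 included, incubation 5 hr, ex 555/em 632 nm.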
Tau fibril ThT = inhibitors of human tau fibril formation, thioflavin T binding; P10636; recombinant tau K18 P301L, heparin-induced fibrillization, ThT fluorescence; Potency, µM (highest dose often 57.4 µM), hits mostly inhibitors; 270,000 tested, 2.1% active; AID 1460; note: nearly all actives have a fitted effect of over 55% in size
Target sequence (P10636 561-689 P618L limits assumed): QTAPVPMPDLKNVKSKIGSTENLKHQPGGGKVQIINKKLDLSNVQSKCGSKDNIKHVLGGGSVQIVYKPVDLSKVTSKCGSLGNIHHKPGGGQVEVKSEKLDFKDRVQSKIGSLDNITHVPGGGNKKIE
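Fibril formation assay: tau K18 P301L at 15 uM with trace Alexa 594 label, heparin inducer 20 uM, pH 7 sodium acetate buffer, 37 C for 6 hr; endpoint ThT signal.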
TexasRed fluor = Texas Red fluorescence interference in TRb-SRC2 counter-screen. TRb/SRC2 Texas Red total fluorescence interference. Potency, µM (highest dose often 106 µM). 280,000 tested, 0.29% active. AID 1479; active = well fitted curve in either direction with a large enough effect; inconclusive = small, poorly fitted or top-dose-only effect
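Flags fluorescent or light-absorbing compounds by total fluorescence, S + 2P, at 555 nm excitation and 632 nm emission. Mixture: 20 nM Texas Red SRC2 peptide, 0.6 uM human TRb LBD, 1 uM T3, 5% DMSO; compound exposure 5 h at ambient temperature.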
Tau FP inhib = tau fibrillization inhibition (FP) | Potency, µM (doses to about 57.7 µM), hits mostly inhibitors | 280,000 tested, 0.39% active | K18 P301L tau heparin fibrillization, Alexa594 FP, 6 h | P10636; note: nearly all actives have a fitted effect of over 55% in size
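Human tau K18 […] P301L fragment, 15 uM unlabeled plus 0.24 uM Alexa 594-labeled tau (final), with compound and 20 uM heparin in 100 mM sodium acetate pH 7; 6 hr at 37 C, then Alexa 594 FP read.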
Tau fluor cs = counter-screen for tau fibril formation inhibitors; tau K18 P301L (four-repeat tau fragment) Alexa594 fluorescence, heparin fibrillization; Potency, µM (top dose mostly 57.7 µM); 280,000 tested, 0.93% active; note: nearly all actives have a fitted effect of over 55% in size
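Human K18 P301L tau (15 uM unlabeled plus 0.24 uM Alexa 594-labeled, final) in 100 mM sodium acetate pH 7 was mixed with compound and 20 uM heparin and incubated 6 hr at 37 C.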
A number is an active result; 0 = inactive; ? = inconclusive; - = not tested or not shown; ! = not active in a repeat; [ ] = another dose, or the depositor's remark. Compounds with a hit are over-represented: about 3% of the library has one in this group of screens. Unless noted, calls come from the whole dose curve; as a rule, active = well fitted curve in the direction sought with a large enough effect; inconclusive = small, poorly fitted or top-dose-only effect, or another doubt; inactive = no such curve, though single readings can be large; an effect the other way counts as inactive or inconclusive.

SMILES	TRb SRC2 PPI	Tau fibril ThT	TexasRed fluor	Tau FP inhib	Tau fluor cs
Cc1nc2c(C(=O)NCc3ccccc3Cl)cnn2c(C)c1Cc1c(F)cccc1Cl	0	0	0	0	0
CCOc1ccccc1NC(=O)C(OC(=O)c1ccc(CC)cc1)c1ccccc1 (stereo unspecified)	0	0	0	0	0
CC(=O)Nc1ccc(NC(=O)CC(C)n2ccc(C)n2)cc1 (stereo unspecified)	0	0	0	0	0
COc1ccc(CNc2nc(-c3ccco3)nn2C(=O)CC(C)C)cc1	0	0	79µM[quencher]	0	0
Cc1c(C(=O)O)cccc1-c1ccc(/C=C2/NC(=O)N(c3ccccc3)C2=O)o1	0	0	0	0	0
Cc1cccc(Nc2nc(-c3ccccc3)nc3ccccc23)c1	0	0	0	8.9µM	6.3µM[quencher]
Cc1cc2c(cc1S(=O)(=O)NCc1ccc(F)cc1)OCCN2C	0	0	0	0	0
Nc1cc([N+](=O)[O-])ccc1O	0	0	0.11µM![quencher]	0	0
CC1=CC(C)(C)n2c(O)c(N=N)c3c(C)c(C)cc1c32	0	25.1µM	0	0	?
CSc1ncc(CN2CCc3c([nH]c4ccccc34)C2c2cccc(O)c2)cn1 (stereo unspecified)	0	0	0	0	16µM[quencher]
CCc1cnc2c(c1SCC(=O)c1ccc(OC)cc1)c(=O)n(C)c(=O)n2C	0	?	0	0	0
CCN(CC)S(=O)(=O)c1ccc2c(c1)c(=O)c(C(=O)N1CCN(c3ccc(OC)cc3)CC1)cn2C	0	0	0	0	0
COC1=CC(=O)C(C(=O)c2ccccc2)=CC1=O	?	3.2µM	0	10µM	6.3µM[quencher]
CCOC(=O)c1ccc(NC(=O)CC2Nc3cc(C)c(C)cc3NC2=O)cc1 (stereo unspecified)	0	?	0	0	14.1µM[quencher]
CCC(C)Nc1nc(N)c([N+](=O)[O-])c(Nc2ccccc2OC)n1 (stereo unspecified)	0	?	0	?	?
CCCCOc1ccc(C(=O)CCN2CCOCC2)cc1	5.6µM	?	0	?	0
COc1cc2c(c(OC)c1OC)-c1c(cc(OC)c(OC)c1OC)CC(C)C(C)C2 (stereo unspecified)	0	-	0	-	-
O=S(=O)(NCCNS(=O)(=O)c1cccs1)c1cccs1	0	0	0	0	0
CCOC(=O)/C(N=Nc1c(C)n(C)n(-c2ccccc2)c1=O)=C(\C)O	0	0	0	0	0
COc1ccc(C)cc1NC(=O)Nc1cccc(-c2noc(C)n2)c1	0	?	0	0	?
Oc1ccccc1C1Nc2cccc3cccc(c23)N1	0	0	0	0	0
Cc1cc(/C=C2\SC(=S)NC2=O)c(C)n1-c1ccc(O)cc1	0	7.94µM	0	0	22.4µM[quencher]
Oc1c(C=Nc2ccc(Cl)cn2)sc2ccccc12	0	?	0	0	0
COc1ccc(C(c2c(C)n(C)n(-c3ccccc3)c2=O)c2c(C)n(C)n(-c3ccccc3)c2=O)cc1O	0	0	0	0	0
COc1ccccc1C1Nc2cccc3cccc(c23)N1	0	22.4µM	0	0	?
SMILES	TRb SRC2 PPI	Tau fibril ThT	TexasRed fluor	Tau FP inhib	Tau fluor cs
CCCC(=O)Nc1sc2c(c1C(=O)OC)C(C(=O)OC)CC2 (stereo unspecified)	0	0	0	?	0
O=C(Nc1ccc(N2CCN(C(=O)c3ccc(Cl)cc3)CC2)cc1)c1ccc(Br)o1	0	?	0	0	?
Cc1ccc(-c2cc(-c3cccc(F)c3)n[nH]2)c(O)c1	0	?	0	?	?
Cc1cccc(C(=O)Nc2sc(-c3ccccc3)cc2C(=O)O)c1	0	14µM	0	0	?
COc1cc(NC(=O)c2ccnc(N)c2)cc(C(=O)Nc2cccc(C(F)(F)F)c2)c1	0	0	0	28.2µM	?
CC(=O)C1=C(O)C(=O)N(C)C1c1ccccc1[N+](=O)[O-] (stereo unspecified)	0	16µM	0	?	0
Oc1ccc(NCc2ccccc2OCc2ccccc2F)cc1	35µM!	16µM	0[11.2 µM]	22µM!	7.9µM[quencher]
Cc1ccc(O)c(-c2cc(-c3cccc(F)c3)n[nH]2)c1	0	0	0	?	32µM[quencher]
CC(=O)N1CCN(c2ccc(NCc3ccc(F)cc3)cc2)CC1	0	25µM	0	?	?
CCOc1ccc(C(=O)NC(=S)Nc2ccc(N3CCCCC3)cc2)cc1[N+](=O)[O-]	0	3.5µM	0	0	?
O=C(C1=C[C@@H]2[C@H]3C(=O)N(c4ccccc4Cl)C(=O)[C@H]3[C@@H](C(=O)c3ccc(Cl)cc3)N2C=C1)c1ccccc1	0	22.4µM	0	0	?
Cc1ccc(C(=O)N/N=C(/CC(=O)c2cccs2)C(F)(F)F)cc1	0	?	0	0	0
CCOC(=O)c1c(C)[nH]c2cc(Br)c(O)cc12	0	?	0	0	0
Cn1cc(S(=O)(=O)N2CCCCCC2)cc1C(=O)Nc1ccc(Cl)c(C(F)(F)F)c1	0	0	0	0	0
CC(C)c1nn2c(=O)cc(COC(=O)c3ccc(NC(=O)COc4ccccc4)cc3)nc2s1	0	0	0	0	0
O=C(NCc1ccccc1F)C1CCN(c2nn3cc(-c4ccc(F)cc4)nc3s2)CC1	0	?	0	0	0
Cc1ccc(S(=O)(=O)c2nc(Nc3nccs3)sc2Cl)cc1	0	?	0	0	16µM[quencher]
Oc1ccc(NCc2ccc(OCc3ccccc3Cl)cc2)cc1	0[11.2 µM]	14µM	0[11.2 µM]	?	7.9µM[quencher]
Cc1ccc(C2NC(=O)NC3=C2CCc2ccccc23)cc1 (stereo unspecified)	0	?	0	0	0
CCOc1ccccc1CNC(=O)c1ccc(Cn2c(=O)c3cccn3c3cccnc32)cc1	0	0	0	0	0
CCCCCCN1C(=O)C(O)=C(C(C)=O)C1c1ccccc1[N+](=O)[O-] (stereo unspecified)	0	0	0	0	0
COc1ccc(Nc2nc(-c3ccccc3)nc3ccccc23)cc1S(=O)(=O)N1CCOCC1	0	-	0	25µM	13µM[quencher]
COc1ccc(-c2cc(=O)c3c(O)cc(O)c(-c4cc(-c5cc(=O)c6c(O)cc(O)cc6o5)ccc4OC)c3o2)cc1	0	0	0	18µM	0
COc1cccc(Nc2ncnc3c2cnn3-c2cccc(C)c2)c1	0	0	0	?	?
O=C1OC(NC(=O)c2ccccc2)C(n2cc(CO)nn2)=C1Cl (stereo unspecified)	0	7.1µM	0	?	0
SMILES	TRb SRC2 PPI	Tau fibril ThT	TexasRed fluor	Tau FP inhib	Tau fluor cs
O=[N+]([O-])c1ccc(N/N=C2\CC3CC=CC23)cc1 (stereo unspecified)	0	14µM	0	0	?
C=CC(C)(C)c1[nH]c2ccccc2c1C1=C(O)C(=O)C(c2c[nH]c3c(CC=C(C)C)cccc23)=C(O)C1=O	0	14.1µM	0	?	15.8µM[quencher]
CCNc1nc(N)c(C(=O)c2ccc(Cl)s2)s1	0	13µM	0	0	?
COc1cc2c(cc1OC)-c1c(OC)c(OC)cc3ccnc(c13)C2=O	0	7.1µM	0	0	?
CCCOc1ccc(Nc2cc(C)nc(C)n2)cc1	0	?	0	0	0
O=S(=O)(/C(=C/c1ccc(C(F)(F)F)cc1)c1nc2ccccc2[nH]1)c1ccccc1	0	28µM	0	?	0
COc1ccccc1Nc1c2c(nc3ccc(NC(=O)c4ccc(N(C)C)cc4)cc13)CCCC2	0	16µM	0	0	11µM[quencher]

Compound activity deposited in PubChem by National Center for Advancing Translational Sciences (NCATS).
